Measured values reported in PubChem BioAssay (EPA / NIEHS).
Activity calls are given as the source filed them. How the source made its calls: active means hit-call score of the fitted dose curve at least 0.9, where 1 is the maximum; inactive means score below 0.9.

Tests used:
Settings in all cases: mRNA level, 48 h; actives raise or lower the signal
[1] = read-out: Fatty Acid-Binding Protein 1 (FABP1), FABP1 (gene 2168); assay: LTEA_HepaRG_FABP1: Life Technologies and Expression Analysis (LTEA) Assay for Fatty Acid-Binding Protein 1 (FABP1) using HepaRG (AID 2283494)
Summary of the method: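 HepaRG, 48 h post-plating switched to serum-free induction medium, then dosed 48 h (duplicate, 8 pts, ≤100 uM, 0.5% DMSO). RNA → Fluidigm TaqMan qRT-PCR, FABP1 normed to ACTB/GAPDH/POLR2A. Bidirectional curve fit vs DMSO.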

[2] = read-out: Cytochrome P450 4A22 (Homo sapiens) (UniProt Q5TCH4); assay: LTEA_HepaRG_CYP4A22: Life Technologies and Expression Analysis (LTEA) Assay for Cytochrome P450 4A22 (CYP4A22) using HepaRG (AID 2283495)
Summary of the method: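 HepaRG, 48 h post-plating -> serum-free induction medium; dosed 48 h, duplicate, 8 conc. (100 uM top, half-log), 0.5% DMSO. Readout: CYP4A22 mRNA by qRT-PCR, ACTB/GAPDH/POLR2A normalization; gain/loss fit relative to DMSO.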

[3] = read-out: Cytochrome P450 7A1 (Homo sapiens) (UniProt P22680); assay: LTEA_HepaRG_CYP7A1: Life Technologies and Expression Analysis (LTEA) Assay for Cytochrome P450 7A1 (CYP7A1) using HepaRG (AID 2283496)
Summary of the method: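 Gene expression endpoint in human HepaRG liver cells treated for 48 h with test chemicals (up to 100 uM, 0.5% DMSO). Values come from bidirectional concentration-response fitting versus DMSO.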

[4] = read-out: growth arrest and DNA damage 45 (GADD45G), GADD45G (gene 10912); assay: LTEA_HepaRG_GADD45G: Life Technologies and Expression Analysis (LTEA) Assay for growth arrest and DNA damage 45 (GADD45G) using HepaRG (AID 2283499)
Summary of the method: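 HepaRG, 48 h exposure, top 100 uM, half-log 8-point series, 0.5% DMSO vehicle, duplicates. Readout: GADD45G transcript by qRT-PCR (Fluidigm array), housekeeping-normalised (ACTB/GAPDH/POLR2A). Bidirectional curve fit vs DMSO baseline.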

[5] = read-out: Glutamate-cysteine ligase regulatory (GCLM), GCLM (gene 2730); assay: LTEA_HepaRG_GCLM: Life Technologies and Expression Analysis (LTEA) Assay for Glutamate-cysteine ligase regulatory (GCLM) using HepaRG (AID 2283500)
Summary of the method: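 Differentiated human HepaRG cells exposed 48 h in serum-free induction medium to 8-point half-log concentrations (top 100 uM, 0.5% DMSO), in duplicate. GCLM mRNA quantified by qRT-PCR, normalized to ACTB, GAPDH, POLR2A; bidirectional fitting versus DMSO.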

[6] = read-out: Glutathione S-transferase M3 (GSTM3), GSTM3 (gene 2947); assay: LTEA_HepaRG_GSTM3: Life Technologies and Expression Analysis (LTEA) Assay for Glutathione S-transferase M3 (GSTM3) using HepaRG (AID 2283501)
Summary of the method: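 qRT-PCR read-out of GSTM3 transcript, normalized to three housekeeping genes, from human HepaRG cells after 48 h chemical exposure. Eight-point half-log series, top 100 uM, 0.5% DMSO vehicle; gain or loss fitted relative to DMSO baseline.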

[7] = read-out: Heat shock 70 kDa protein 1 (HSPA1A), gene 3303; assay: LTEA_HepaRG_HSPA1A: Life Technologies and Expression Analysis (LTEA) Assay for Heat shock 70 kDa protein 1 (HSPA1A) using HepaRG (AID 2283502)
Summary of the method: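 Differentiated human HepaRG cells in serum-free induction medium were exposed in duplicate for 48 h to eight concentrations (top 100 uM, half-log steps, 0.5% DMSO). HSPA1A mRNA was quantified by qRT-PCR, normalized to ACTB, GAPDH and POLR2A, and fitted bidirectionally against DMSO.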

[8] = read-out: Hypoxia-inducible factor 1-alpha (Homo sapiens) (UniProt Q16665); assay: LTEA_HepaRG_HIF1A: Life Technologies and Expression Analysis (LTEA) Assay for Hypoxia-inducible factor 1 (HIF1A) Trancription factor using HepaRG (AID 2283503);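 further: HIF1A transcript by TaqMan qRT-PCR normalized to ACTB GAPDH and POLR2A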
Summary of the method: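 HepaRG, 48 h exposure, 8-pt half-log series from 100 uM, 0.5% DMSO vehicle, duplicates. Readout: HIF1A transcript by qRT-PCR (Fluidigm array), housekeeping-normalised. Bidirectional curve fit vs DMSO baseline.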

Hypoxia-inducible factor 1-alpha (Homo sapiens), sequence (Q16665 whole entry, looked up): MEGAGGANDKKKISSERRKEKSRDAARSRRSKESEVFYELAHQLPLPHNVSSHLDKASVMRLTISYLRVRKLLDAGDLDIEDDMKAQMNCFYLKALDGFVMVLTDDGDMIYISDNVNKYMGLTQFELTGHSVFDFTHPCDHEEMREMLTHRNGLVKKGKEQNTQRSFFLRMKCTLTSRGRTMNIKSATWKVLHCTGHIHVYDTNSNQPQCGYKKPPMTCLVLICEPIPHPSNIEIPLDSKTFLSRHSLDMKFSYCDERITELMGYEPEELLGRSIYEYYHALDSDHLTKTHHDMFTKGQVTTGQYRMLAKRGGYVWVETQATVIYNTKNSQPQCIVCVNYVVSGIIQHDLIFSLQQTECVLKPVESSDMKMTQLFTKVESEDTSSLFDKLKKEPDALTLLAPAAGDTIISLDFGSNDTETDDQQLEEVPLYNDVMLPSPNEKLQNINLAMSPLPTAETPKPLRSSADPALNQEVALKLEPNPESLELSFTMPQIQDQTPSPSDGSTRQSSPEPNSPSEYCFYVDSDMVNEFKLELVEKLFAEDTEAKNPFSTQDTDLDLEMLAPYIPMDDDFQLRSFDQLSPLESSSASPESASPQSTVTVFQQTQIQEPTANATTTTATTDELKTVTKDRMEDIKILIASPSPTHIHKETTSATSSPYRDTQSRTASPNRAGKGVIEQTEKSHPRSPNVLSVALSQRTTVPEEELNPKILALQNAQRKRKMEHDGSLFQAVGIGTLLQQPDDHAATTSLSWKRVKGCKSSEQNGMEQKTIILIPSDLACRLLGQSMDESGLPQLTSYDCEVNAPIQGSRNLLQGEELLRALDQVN

SMILES	outcome [1]	outcome [2]	outcome [3]	outcome [4]	outcome [5]	outcome [6]	outcome [7]	outcome [8]	AC50 [1]	AC50 [2]	AC50 [4]	AC50 [3]	AC50 [5]	AC50 [8]	AC50 [6]
CCCCc1ccccc1	inactive	inactive	inactive	inactive	inactive	inactive	inactive	inactive	–	–	–	–	–	–	–
CC(C)(C)OOC(C)(C)C	inactive	inactive	inactive	inactive	inactive	inactive	inactive	inactive	–	–	–	–	–	–	–
CSC(C)(C)C=NO	inactive	inactive	inactive	inactive	inactive	inactive	inactive	inactive	–	–	–	–	–	–	–
CCNc1nc(Cl)nc(NC(C)(C)C)n1	–	–	inactive	inactive	inactive	inactive	inactive	inactive	28.7 µM (active)	11 µM (active)	–	–	–	–	–
CCOP(=S)(Oc1ccc([N+](=O)[O-])cc1)c1ccccc1 (configuration not stated)	–	inactive	inactive	–	inactive	inactive	–	inactive	12.7 µM (active)	–	65.7 µM (active)	–	–	–	–
CN(C)C(=O)Cl	inactive	inactive	inactive	inactive	inactive	inactive	inactive	inactive	–	–	–	–	–	–	–
ClC1=C(Cl)C2(Cl)C3C(Cl)C(Cl)CC3C1(Cl)C2(Cl)Cl (configuration not stated)	–	–	–	inactive	–	inactive	inactive	–	12.5 µM (active)	26.2 µM (active)	–	10.4 µM (active)	50 µM (active)	4.98 µM (active)	–
Cc1ccc(O)cc1C	inactive	–	–	inactive	inactive	inactive	inactive	inactive	–	–	–	–	–	–	–
CCCCN(CCCC)N=O	inactive	inactive	inactive	inactive	inactive	inactive	inactive	inactive	–	–	–	–	–	–	–
Cc1ccc(N)cc1N	inactive	inactive	–	inactive	inactive	inactive	inactive	inactive	–	–	–	18 µM (active)	–	–	–
CCOP(=S)(OCC)SCSCC	inactive	inactive	inactive	inactive	inactive	inactive	inactive	inactive	–	–	–	–	–	–	–
CCOC(=O)c1ccccc1C(=O)OCC	inactive	inactive	inactive	inactive	inactive	inactive	inactive	inactive	–	–	–	–	–	–	–
Cc1cccc(N)c1	inactive	–	–	inactive	inactive	inactive	inactive	inactive	–	–	–	–	–	–	–
Nc1ccc2ccccc2c1	–	inactive	inactive	inactive	inactive	inactive	inactive	inactive	18.9 µM (active)	–	–	–	–	–	–
O=C(O)C(Cl)Cl	inactive	inactive	inactive	inactive	inactive	inactive	inactive	inactive	–	–	–	–	–	–	–
O=[N+]([O-])c1ccc(Cl)c(Cl)c1	inactive	inactive	inactive	inactive	inactive	inactive	inactive	inactive	–	–	–	–	–	–	–
CC(Cl)(Cl)C(=O)O	inactive	inactive	inactive	inactive	inactive	inactive	inactive	inactive	–	–	–	–	–	–	–
O=[N+]([O-])c1ccccc1	inactive	–	–	inactive	inactive	inactive	inactive	inactive	–	–	–	–	–	–	–
c1nc[nH]n1	inactive	inactive	inactive	inactive	inactive	–	inactive	inactive	–	–	–	–	–	–	12.6 µM (active)
CCOS(=O)(=O)OCC	inactive	inactive	inactive	inactive	inactive	inactive	inactive	inactive	–	–	–	–	–	–	–
CCCCN(CCCC)SN(C)C(=O)Oc1cccc2c1OC(C)(C)C2	inactive	inactive	–	inactive	inactive	inactive	inactive	inactive	–	–	–	50 µM (active)	–	–	–
CC(C)(C)c1ccc(O)cc1	inactive	–	–	inactive	inactive	inactive	inactive	inactive	–	–	–	–	–	–	–
